Sampled rows, rich in hits. Any-hit rate of the full collection: about 8.9%.
MCF10A rerep – inducers of DNA re-replication in MCF 10A breast cells. Potency, µM (highest dose often 46.1 µM), inactives show at the top dose activity, positive = re-replication, hits mostly activators. hit rate 2.9% among 350,000. MCF 10A DNA re-replication, Hoechst nuclear intensity, 48 h; further: potency means the concentration at half of the fitted maximal effect; % of control where 0% means no effect; nearly all actives have a fitted effect of over 50% in size
KB-3-1 cytotox – kills parental KB-3-1 adenocarcinoma cells; hit rate 1.4% among 400,000; AID 1347075; KB-3-1 viability, CellTiter-Glo ATP luminescence, 72 h; Potency, µM (series often up to 46.1 µM), most hits filed as cytotoxic; further: potency means the concentration at half of the fitted maximal effect; on the % scale 0 is the no-effect control and ±100 the full control effect; nearly all actives have a fitted effect of over 60% in size
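Here the drug-naive KB-3-1 line serves as comparator for MDR sub-line selectivity; cells received compound titrations, 72 h at 37 °C, then CellTiter-Glo readout.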
KB-V1 MDR tox – KB-V1 MDR subline cytotoxicity; KB-V1 MDR cells viability, CellTiter-Glo, 72 h; Potency, µM (titrated, usually from 46.1 µM), most hits filed as cytotoxic; hit rate 3.4% among 400,000; further: potency means the concentration at half of the fitted maximal effect; on the % scale 0 is the no-effect control and ±100 the full control effect; nearly all actives have a fitted effect of over 60% in size
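KB-V1, DMEM (no phenol red) + 10% FBS; cpd pin-transferred, titration series; 72 h, 37 degrees C; CellTiter-Glo, luminescence. Data normalized, curve-fit.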
SW480 rereplic – DNA re-replication induction in SW480 cells | AID 624297 | hit rate 1.8% among 340,000 | SW480 DNA re-replication, Hoechst DNA content imaging, 48 h | Potency, µM (series often up to 46.1 µM), for the others: top-dose re-replication activation, hits mostly activators; further: potency means the concentration at half of the fitted maximal effect; % of control where 0% means no effect; nearly all actives have a fitted effect of over 55% in size
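DNA re-replication was detected as more nuclei of elevated Hoechst intensity after 48 hr exposure to compound (23 nL pinned per well of 250 cells).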
D3 antag – blocks the human D3 dopamine receptor | AID 652054 | P35462 | max response, negative = inhibition, % | hit rate 2.5% among 360,000 | D3R cells, DiscoveRx beta-arrestin luminescence, antagonist mode; hits give low values; in the data active means max response below about -50%; inconclusive means no clear call, values can overlap the other calls; further: on the % scale 0 is the no-effect control and ±100 the full control effect
Target sequence (P35462 whole entry, looked up): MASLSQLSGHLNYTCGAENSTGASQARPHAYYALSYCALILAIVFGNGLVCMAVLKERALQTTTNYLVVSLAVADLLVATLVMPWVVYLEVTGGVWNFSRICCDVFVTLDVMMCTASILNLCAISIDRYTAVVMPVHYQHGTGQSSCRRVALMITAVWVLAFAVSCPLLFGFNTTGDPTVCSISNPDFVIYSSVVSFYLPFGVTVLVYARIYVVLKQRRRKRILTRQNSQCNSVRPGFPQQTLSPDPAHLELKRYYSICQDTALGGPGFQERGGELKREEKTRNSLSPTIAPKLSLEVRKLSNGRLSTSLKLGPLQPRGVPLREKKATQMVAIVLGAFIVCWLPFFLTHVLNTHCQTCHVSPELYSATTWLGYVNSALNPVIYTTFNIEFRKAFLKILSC
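Cells expressing the human receptor were seeded at 1500 cells/well, incubated overnight at 37 degrees C in 5% CO2, then exposed to library compounds with dopamine controls for 90 minutes at 37 degrees C before luminescent detection.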
DRD3 agonist – D3 dopamine receptor (human) agonism. P35462. D3R DiscoveRx beta-arrestin cells, luminescence, 90 min. max activation, %. hit rate 0.58% among 410,000; in the data active means max activation above about 30%; further: 0% is about no effect
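Cells at 1500/well, incubated overnight, then treated with pinned compounds (dopamine as control) for 90 min at 37 degrees C. DiscoveRx reagent added for 30 - 60 minutes at room temperature; luminescence read.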
The depositor's hits bear a star; [ ] = dose if it differs, or a comment. Unless noted, the call rests on the fitted dose curve; in most records, active means well fitted curve in the direction sought with a large enough effect; inconclusive means small, poorly fitted or top-dose-only effect, or another doubt; inactive means no such curve, though single readings can be large; an effect the other way counts as inactive or inconclusive.

How did O=C1CS/C(=N/N=C/c2c[nH]c3ccccc23)N1 do in these assays?
MCF10A rerep: 18.4µM*; KB-3-1 cytotox: inactive; KB-V1 MDR tox: inactive; SW480 rereplic: 129.3%; D3 antag: -11.9; DRD3 agonist: 1.6

What do the screens show for `COc1ccc(-c2c(C)nn(Cc3ccccc3)c2N)cc1`?
MCF10A rerep: 1.3%; KB-3-1 cytotox: inactive; KB-V1 MDR tox: 20.6µM*; SW480 rereplic: 25.0%; D3 antag: -13.6; DRD3 agonist: -12.4

What do the screens show for `Cc1cc(Cl)ccc1OCC(=O)Nc1c(Cl)ccc2nsnc12`?
KB-3-1 cytotox: inconclusive; KB-V1 MDR tox: inconclusive; DRD3 agonist: -14.5

How did Cc1nc2ccc([N+](=O)[O-])cc2nc1C do in these assays?
MCF10A rerep: -0.4%; KB-3-1 cytotox: inactive; KB-V1 MDR tox: inconclusive; SW480 rereplic: -4.7%; D3 antag: 14.8; DRD3 agonist: -1.7

What do the screens show for `CCNc1nc(N)c(C(=C(C#N)C#N)c2ccccc2)s1`?
MCF10A rerep: 20µM*; KB-3-1 cytotox: inactive; KB-V1 MDR tox: inactive; SW480 rereplic: inconclusive; D3 antag: 14.9; DRD3 agonist: -11.8

How did O=C(CCS(=O)(=O)c1cc(Br)cc2c1N(C(=O)C1CC1)CC2)NCc1ccc(Cl)cc1 do in these assays?
KB-3-1 cytotox: inactive; KB-V1 MDR tox: inactive; DRD3 agonist: -16.9

Results for COc1ccc(C(CNC(=O)C(C)(C)Oc2ccc(Cl)cc2)N2CCOCC2)cc1 (configuration not stated) ?
MCF10A rerep: inconclusive; KB-3-1 cytotox: inactive; KB-V1 MDR tox: inconclusive; SW480 rereplic: 0.2%; D3 antag: -74.9*; DRD3 agonist: -27.8

How did O=C(/C=C\c1ccccc1)Oc1cccc2cccnc12 do in these assays?
MCF10A rerep: inconclusive; KB-3-1 cytotox: inactive; KB-V1 MDR tox: inactive; SW480 rereplic: inconclusive; D3 antag: -58.6*; DRD3 agonist: -5.6

Results for COC(=O)c1ccccc1NC(=O)CCC(=O)N1CCOc2ccccc21 ?
KB-3-1 cytotox: inactive; KB-V1 MDR tox: inactive; DRD3 agonist: 3.7

Results for Cc1ccc(-n2c3nc(=O)n(C)c(=O)c-3cc3ccccc32)c(C)c1 ?
KB-3-1 cytotox: inactive; KB-V1 MDR tox: inactive; DRD3 agonist: -5.7

Results for COc1ccc(N2CC(NC(=O)c3ccc(Br)o3)CC2=O)cc1 (configuration not stated) ?
DRD3 agonist: 4.3

What do the screens show for `CCCNc1nc2c(c(=O)n(C)c(=O)n2C)n1CCc1ccccc1`?
MCF10A rerep: 11.3%; KB-3-1 cytotox: inactive; KB-V1 MDR tox: inactive; SW480 rereplic: -6.9%; D3 antag: 18.0; DRD3 agonist: 4.6

How did COc1ccccc1/C=C/C(=O)OCC(=O)NC1CCCCCCC1 do in these assays?
MCF10A rerep: 13.3%; KB-3-1 cytotox: inactive; KB-V1 MDR tox: inactive; SW480 rereplic: -5.0%; D3 antag: -26.8; DRD3 agonist: 4.4

What do the screens show for `Cc1nn(CCCC(=O)NCc2ccccc2)c(=O)c2cc3sccc3n12`?
DRD3 agonist: -1.3

What do the screens show for `Cc1ccc(C2=NS(=O)(=O)N(C)C(C(=O)Nc3ccc(F)cc3F)=C2)cc1`?
MCF10A rerep: 16.0%; KB-3-1 cytotox: inactive; KB-V1 MDR tox: inactive; SW480 rereplic: 1.6%; D3 antag: 1.6; DRD3 agonist: 4.8

What do the screens show for `Cc1ccc2c(CC(=O)Nc3ccc(S(=O)(=O)N4CCCCC4)cc3)coc2c1C`?
KB-3-1 cytotox: inactive; KB-V1 MDR tox: inconclusive; DRD3 agonist: -12.9

Results for CC(=O)C[C@H](c1ccc([N+](=O)[O-])cc1)c1c(O)c2ccccc2oc1=O ?
MCF10A rerep: -1.0%[20.6 µM]; SW480 rereplic: -5.3%[20.6 µM]

How did O=C(CN1CCCC1)N1CCCc2ccccc21 do in these assays?
MCF10A rerep: -3.3%; KB-3-1 cytotox: inactive; KB-V1 MDR tox: inactive; SW480 rereplic: 1.5%; D3 antag: inconclusive; DRD3 agonist: -12.6

What do the screens show for `CCOc1ccc(NC(=O)CN(C)C(=O)c2cccc3ccccc23)cc1OCC`?
MCF10A rerep: 2.4%; KB-3-1 cytotox: inconclusive; KB-V1 MDR tox: inconclusive; SW480 rereplic: -4.1%; D3 antag: 1.2; DRD3 agonist: -6.2

Results for Cc1ccc([C@@H]2CC(=O)[C@@H]3CN(S(=O)(=O)c4ccccc4C)[C@H](c4ccc(Cl)cc4)C[C@@H]3N2S(=O)(=O)c2ccc(C)cc2)cc1 ?
KB-3-1 cytotox: 3.66µM*; KB-V1 MDR tox: inconclusive; D3 antag: 2.3; DRD3 agonist: 1.6

How did Cc1ccc(C(=O)N2CCN(Cc3ccc4c(c3)OCO4)CC2)o1 do in these assays?
MCF10A rerep: -3.4%; KB-3-1 cytotox: inactive; KB-V1 MDR tox: inactive; SW480 rereplic: -3.2%; D3 antag: -61.9*; DRD3 agonist: 1.5

What do the screens show for `C=CC#CC1(O)CC(C)N(C)CC1C` (configuration not stated)?
MCF10A rerep: 1.3%; KB-3-1 cytotox: inactive; KB-V1 MDR tox: inactive; SW480 rereplic: -4.3%; D3 antag: -66.1*; DRD3 agonist: 6.4

What do the screens show for `CCOC(=O)C1CCN(Cc2ccc(N(C)C)cc2)CC1`?
MCF10A rerep: 1.1%; KB-3-1 cytotox: inactive; KB-V1 MDR tox: inconclusive; SW480 rereplic: -3.8%; D3 antag: -51.5*; DRD3 agonist: -8.0

Results for CCN(CC)S(=O)(=O)c1cc([N+](=O)[O-])ccc1NNC(=O)Nc1ccccc1OC ?
MCF10A rerep: 28.6%; KB-3-1 cytotox: inconclusive; KB-V1 MDR tox: inconclusive; SW480 rereplic: 1.8%; D3 antag: -85.9*; DRD3 agonist: -4.8

How did C=C(C)Cn1c(SCC(=O)c2ccc(Br)cc2)nc2sc3c(c2c1=O)CCCC3 do in these assays?
KB-3-1 cytotox: inactive; KB-V1 MDR tox: inactive; DRD3 agonist: -0.1

How did CCc1ccc(O)c(C(=O)c2cnc3cc(-c4ccc(C)cc4)nn3c2)c1 do in these assays?
KB-3-1 cytotox: inactive; KB-V1 MDR tox: inactive; DRD3 agonist: 8.7

Results for c1ccc(-c2c[n+]3c(n2-c2ccccc2)SCC3)cc1 ?
MCF10A rerep: 12.2%; KB-3-1 cytotox: 3.26µM*; KB-V1 MDR tox: inconclusive; SW480 rereplic: 20.6%; D3 antag: 2.9; DRD3 agonist: -7.8

What do the screens show for `Cn1cnc2c(=O)oc3ccc(S(=O)(=O)Nc4ccc(F)cc4)cc3c21`?
KB-3-1 cytotox: inactive; KB-V1 MDR tox: inconclusive; DRD3 agonist: -7.9

Results for FC(F)Sc1ccc(-n2cc(-c3ccc(Cl)cc3)[n+]3c2CCC3)cc1 ?
MCF10A rerep: 3.4%; KB-3-1 cytotox: 18.4µM*; KB-V1 MDR tox: inactive; SW480 rereplic: 1.4%; D3 antag: -27.3; DRD3 agonist: -9.5
